Tcruzi prolif = T. cruzi proliferation inhibition; T. cruzi beta-gal in NIH3T3, GalScreen luminescence, 90 h; hit rate 5.9% among 77,000; inhibition, % at 8.34 µM;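 active means mean inhibition above about 93%, with at least 55% of replicates each passing it, limit read from the data, passing the limit was not always enough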
Pf Dd2 growth = P. falciparum Dd2 growth inhibition | hit rate 2.3% among 94,000 | SYBR Green, 72 h; hits give low values | activity change, % at 10 µM | AID 1159554; in the data active means activity change below about -80%
C diff growth = inhibitors of Clostridium difficile growth; Clostridium difficile clinical isolate growth, OD600, 24 h; hits give low values; growth activity, negative = inhibition, % at 16 µg/mL (by protocol); hit rate 0.25% among 86,000;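 active means mean growth activity at or below -80% and every replicate also at or below -80%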
A number is an active result; i = inactive; nt = no result shown. Sampled rows, rich in hits. Any-hit rate of the full collection: about 6.7%.

SMILES	Tcruzi prolif	Pf Dd2 growth	C diff growth
C[C@@H]1CN([C@H](C)CO)C(=O)c2cc(C#Cc3cccc(F)c3)cnc2O[C@@H]1CN(C)C(=O)C1CCCCC1	i	-88	nt
C[C@@H]1CCCCO[C@H](CN(C)C(=O)Nc2ccc(C(F)(F)F)cc2)[C@H](C)CN([C@H](C)CO)C(=O)c2cc(NC(=O)Nc3cccc4ccccc34)ccc2O1	i	-87.1	i
O=C(C[C@H]1CC[C@@H](NS(=O)(=O)c2ccc(F)cc2)[C@@H](CO)O1)N1CCc2ccccc2C1	i	i	i
O=C(C[C@@H]1CC[C@@H]2[C@H](COC[C@@H](O)CN2Cc2ccc(Cl)cc2)O1)NCc1cccc(F)c1	nt	i	i
COc1ccc2c3c([nH]c2c1)[C@H](CO)N(Cc1ccncc1)CC31CN(S(C)(=O)=O)C1	nt	i	i
CCN1[C@H](C(=O)N(C)C)[C@@H](CO)[C@@H]2Cn3c(ccc(C4=CCCCC4)c3=O)[C@@H]21	i	i	i
CCC(=O)N1CC2(CCN(C(=O)Nc3ccccc3F)CC2)c2c([nH]c3cc(OC)ccc23)[C@H]1CO	nt	-90.3	i
COc1ccccc1S(=O)(=O)N[C@@H]1CC[C@@H](CCNC(=O)C2CCCC2)O[C@H]1CO	nt	i	i
COc1ccccc1C#Cc1ccc([C@@H]2[C@H](CO)N3CCCCN(S(C)(=O)=O)C[C@@H]23)cc1	i	i	i
CC(C)NC(=O)N1CCCCN2[C@H](CO)[C@@H](c3ccc(C#CC4CC4)cc3)[C@H]2C1	i	i	i
CO[C@@H]1CN(C)C(=O)c2ccc(NC(=O)C3CC3)cc2OC[C@H](C)N(C(=O)c2cnccn2)C[C@H]1C	i	i	i
COc1cccc(C#Cc2ccc([C@@H]3[C@@H](CO)N(C(=O)C4CCCC4)[C@H]3C#N)cc2)c1	nt	-83	i
COc1ccc(S(=O)(=O)Nc2ccc3c(c2)C(=O)N([C@@H](C)CO)C[C@@H](C)[C@H](CN(C)C(=O)Nc2ccccc2)OCCCC[C@@H](C)O3)cc1	111	i	i
CO[C@H]1CN(C)C(=O)c2ccc(NC(=O)C3CCCC3)cc2OC[C@@H](C)N(C)C[C@H]1C	i	nt	nt
C[C@H]1CN([C@@H](C)CO)S(=O)(=O)c2ccc(-c3ccc(F)cc3)cc2O[C@H]1CN(C)C	i	i	i
O=C(Nc1ccccc1F)N1CCCCN2[C@H](CO)[C@H](c3ccc(C#Cc4ccccc4)cc3)[C@@H]2C1	i	-89	i
COc1ccc2c3c([nH]c2c1)[C@@H](CO)NCC31CN(C(=O)C2CCCC2)C1	nt	i	i
C[C@H](CO)N1C[C@H](C)[C@@H](CN(C)Cc2ccc(C(=O)Nc3ccccc3N)cc2)Oc2ccc(NC(=O)C3CCCCC3)cc2CC1=O	i	-85	i
COc1ccc(NC(=O)Nc2cccc3c2O[C@@H](CN(C)S(=O)(=O)c2ccccc2)[C@@H](C)CN([C@H](C)CO)C3=O)cc1	i	i	i
COc1cccc(C#Cc2ccc([C@H]3[C@@H](CO)N(C(=O)C4CCCCC4)[C@H]3C#N)cc2)c1	i	-94.8	i
O=C(C[C@H]1CC[C@@H](NC(=O)C2CCOCC2)[C@H](CO)O1)Nc1ccccc1	nt	i	i
C[C@H](CO)N1C[C@H](C)[C@H](CN(C)C(=O)c2ccc(F)cc2)OCc2ccccc2-c2c(n(C)c3ccccc23)C1=O	i	-85.7	nt
C[C@H]1CN([C@@H](C)CO)S(=O)(=O)c2ccc(C#Cc3ccccc3F)cc2O[C@H]1CN(C)C(=O)Cc1ccncc1	nt	i	i
OC[C@@H]1[C@@H](c2ccc(-c3cccnc3)cc2)[C@H]2CN(Cc3ccccn3)CCCCN12	i	i	i
C[C@H](CO)N1C[C@H](C)[C@H](CN(C)C(=O)Nc2ccc(F)cc2)Oc2ncc(-c3cccc(C(F)(F)F)c3)cc2C1=O	109	i	i
SMILES	Tcruzi prolif	Pf Dd2 growth	C diff growth
Cc1noc(C)c1S(=O)(=O)Nc1ccc2c(c1)C(=O)N([C@H](C)CO)C[C@@H](C)[C@@H](CN(C)C(=O)Nc1ccccc1)OCCCC[C@@H](C)O2	i	-83.8	i
COc1ccc(NC(=O)N(C)C[C@@H]2OCCCC[C@H](C)Oc3ccc(NC(=O)CCC(F)(F)F)cc3C(=O)N([C@H](C)CO)C[C@H]2C)cc1	i	i	i
C[C@@H]1CN([C@@H](C)CO)C(=O)c2ccccc2-c2ccccc2CO[C@@H]1CN(C)C(=O)Nc1cccc(Cl)c1Cl	nt	i	i
COc1ccc(NC(=O)Nc2ccc3c(c2)C(=O)N([C@H](C)CO)C[C@H](C)[C@H](CN(C)S(=O)(=O)c2ccccc2)OCCCC[C@H](C)O3)cc1	i	i	i
O=C(C[C@H]1C=C[C@@H](NC(=O)C2CCOCC2)[C@H](CO)O1)NCc1ccccc1Cl	nt	i	i
COc1ccc2c3c(n(C)c2c1)[C@@H](CO)N(C(=O)C1CCC1)CC31CN(C(=O)Nc2cccc(F)c2)C1	nt	-87	i
COc1cccc(S(=O)(=O)N2CCC3(CC2)CN[C@H](CO)c2[nH]c4cc(OC)ccc4c23)c1	nt	-88	i
COc1ccc2c3c([nH]c2c1)[C@H](CO)N(Cc1cccc(Cl)c1)CC31CN(C(C)=O)C1	nt	-83	i
COc1ccc(NC(=O)Nc2ccc3c(c2)C(=O)N([C@H](C)CO)C[C@@H](C)[C@H](CN(C)Cc2ccccc2)OCCCC[C@H](C)O3)cc1	i	i	i
COCC(=O)Nc1ccc2c(c1)C(=O)N(C)C[C@H](OC)[C@@H](C)CN(CCC(F)(F)F)[C@@H](C)CO2	i	i	nt
C[C@@H]1CN([C@@H](C)CO)C(=O)c2cc(NC(=O)Nc3cccc4ccccc34)ccc2O[C@@H](C)CCCCO[C@@H]1CN(C)C(=O)c1ccccc1	i	i	i
COc1ccc2c3c([nH]c2c1)[C@H](CO)N(Cc1ccccc1F)CC31CN(C)C1	nt	i	i
C[C@H](CO)N1C[C@H](C)[C@H](CN(C)S(=O)(=O)c2ccc(Cl)cc2)OCc2ccccc2-c2c(n(C)c3ccccc23)C1=O	nt	-93.6	i
CN1c2ccc(-c3cccc(C#N)c3)cc2[C@H]2[C@H](CCN2C(=O)C2CC2)[C@H]1CO	nt	i	i
C[C@@H]1CN([C@@H](C)CO)C(=O)c2cccc(NC(=O)C3CCCCC3)c2O[C@H]1CN(C)Cc1ccc(C(F)(F)F)cc1	i	-83.3	i
C[C@H](CO)N1C[C@H](C)[C@@H](CN(C)C(=O)C2CC2)OCc2ccccc2-c2c(n(C)c3ccccc23)C1=O	i	i	i
COc1ccc(NC(=O)Nc2ccc3c(c2)C(=O)N([C@@H](C)CO)C[C@H](C)[C@@H](CN(C)C(=O)Nc2ccc(OC)cc2)O3)cc1	i	i	i
C[C@@H]1CN([C@@H](C)CO)C(=O)Cc2cc(NS(=O)(=O)c3ccccc3)ccc2O[C@@H]1CN(C)Cc1ccc(C(=O)Nc2ccccc2N)cc1	i	-88.3	i
C[C@@H]1CN([C@@H](C)CO)C(=O)c2cccc(NC(=O)Nc3ccc(C(F)(F)F)cc3)c2O[C@H]1CN(C)Cc1ccccc1	i	i	i

From PubChem
